The results in this text go back to PubChem BioAssay AID1463 (National Center for Advancing Translational Sciences (NCATS), 2008).

Out of some 280,000 compounds screened, about 2,600 (0.93%) were called active. Not shown: some 8% with an inconclusive outcome. Calls come from the whole dose curve; as a rule, active = well fitted curve in the direction sought with a large enough effect; inconclusive = small, poorly fitted or top-dose-only effect; inactive = flat fitted curve, though single readings scatter. The list comes from a sample in which actives are over-represented; it also holds similar structures and randomly drawn compounds. Entries that show only a call come without a potency.
Potency is the fitted concentration of half-maximal effect; tags give direction and shape of the fitted curve or compound fluorescence and quenching.

The assay in a line: Counterscreen qHTS for Inhibitors of Tau Fibril Formation, Fluorescence Polarization. Note: nearly all actives have a fitted effect of over 55% in size. As to conditions: tau K18 P301L (four-repeat tau fragment) Alexa594 fluorescence, heparin fibrillization; series mostly up to 57.7 µM. The procedure, abridged: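 Human K18 P301L tau (15 uM unlabeled plus 0.24 uM Alexa 594-labeled, final) in 100 mM sodium acetate pH 7 was mixed with compound and 20 uM heparin and incubated 6 hr at 37 C.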
For orientation: A counterscreen serves to expose hits that act by an unwanted route or on another target.
With `COc1cc(NC(=O)c2cncc(-c3ccc(C#N)cc3)c2)cc(C(=O)Nc2cccc(C(F)(F)F)c2)c1`, the Potency entry was “inactive”. As to `COc1cc(OC)cc(C(=O)Nc2ccc3nc(Nc4cccc(C(F)(F)F)c4)cc(C)c3c2)c1`, the Potency is 3.98 µM [quencher] (active). As to `CCc1nc2ccc(C(=O)N3CCN(c4cc(Cl)ccc4C)CC3)cc2nc1CC`, the Potency entry was “inactive”.

Regarding `CCN(CCCNC(=O)c1cc2c(=O)n(CC)c3ccccc3c2s1)Cc1ccccc1`, the Potency result is “inactive”. To `Cc1cccc(NC(=O)CSc2ncc(-c3ccccc3)[nH]2)c1C` belongs “inactive”; to `CCOc1ccccc1NC(=O)CN1CCCN(Cc2cccc(Cl)c2)S1(=O)=O`, “inactive”. With `CSc1ccccc1-c1nnc(NC(=O)c2ccc3c(c2)OCCO3)o1`, the Potency entry was “inactive”.

Turning to `CC1(C)N=C(SCc2ccccc2Cl)c2ccccc2N1`, the Potency was 12.6 µM [quencher] (active). To `CSc1nc(=O)c2c(n1C)NC(=O)CC2c1ccccc1OC(C)C` (centres undefined) belongs “inactive”; to `CCOC(=O)C1=C(C)NC(SC)=NC1c1ccccc1` (centres undefined), “inactive”. The same measure for `CCn1c(C)c(C)c2cc(C(=O)NCCc3cc(OC)ccc3OC)ccc21`: “inactive”; for `CCOC(=O)C1CCCN(C(=O)c2ccc(-n3ccc4ccccc43)s2)C1` (centres undefined): “inactive”; for `Cc1cc(Nc2ccccc2)nc(N)n1`: “inactive”. The same measure for `CCOC(=O)C1=C(C)N=C2c3ccccc3C(=O)C2C1c1ccc(Br)cc1` (centres undefined): 11.2 µM [quencher] (active); for `O=C(NCCc1c[nH]c2ccccc12)C(=O)NCC1CCCO1` (centres undefined): “inactive”. For `Clc1ccc(Nc2ncnc3c2nnn3Cc2ccccc2)cc1`, the Potency entry was “inactive”.

In the case of `CCC1CCCCN1C(=O)Cn1c(=O)n(CCCCCC(=O)NCc2ccccc2)c(=O)c2sccc21` (centres undefined), the Potency entry is “inactive”. Regarding `Cc1nn(CC(=O)NCCc2ccccc2)c(=O)c2c1sc1ccccc12`, the Potency result was “inactive”. Consider `COc1ccc(-c2c(C)cc3oc(=O)cc(-c4ccccc4)c3c2C)cc1F`, for which the Potency entry is “inactive”. To `c1ccc(Nc2n[nH]nc2-c2ccccc2)cc1` belongs “inactive”; to `O=C(CSc1nc2ccccc2s1)Nc1ccc(C(=O)O)cc1`, “inactive”; to `Cc1ccc(C(=O)Nc2ccc(C(=O)O)cc2)cc1S(=O)(=O)Nc1ccccc1`, “inactive”. The same measure for `O=[N+]([O-])c1cc(Cl)cc(/C=N/NC(=S)Nc2cc(S(=O)(=O)N3CCOCC3)ccc2Cl)c1O`: 8.91 µM [quencher] (active).

Regarding `Cc1cc(C)c(/C=C/c2onc(C)c2S(=O)(=O)N2CCC(C(=O)Nc3ccc(Cl)cc3C)CC2)c(C)c1`, the Potency result was “inactive”. The same measure for `O=C(Cn1cc(SCc2ccccc2)c2ccccc21)N1CCCCC1`: “inactive”. The same measure for `Cc1ccc(C)c(N2CCN(C(=O)Cn3ncc4c(=O)oc5ccc(C)cc5c43)CC2)c1`: “inactive”; for `COc1cc(/C=N\Nc2nc(-c3cccs3)c(NC(C)=O)s2)ccc1O`: 17.8 µM [quencher] (active); for `CC(C)S(=O)(=O)c1oc(-c2ccc(F)cc2)nc1S(=O)(=O)c1ccc(F)cc1`: “inactive”. Consider `Cc1cc2c(cc3c(SCc4cccc(Cl)c4)nnc(C)n32)o1`, for which the Potency result was “inactive”. The same measure for `COc1ccc(-n2nc(C(=O)NCCc3ccc(Cl)cc3)c3c4ccccc4n(C)c3c2=O)cc1Cl`: “inactive”.

`CCc1ccc(CN(Cc2ccco2)C(=O)c2ccccc2Cl)cc1`: the Potency result was “inactive”. To `COc1ccccc1Cc1nc2ccccc2nc1SCC(=O)N1CCCc2ccccc21` belongs “inactive”. Take `O=C(Nc1ccc(F)cc1F)c1ccc2c(=O)n3c(nc2c1)CCCCC3`: the Potency result was “inactive”. In the case of `Nc1cccc(-c2cc(-c3ccccc3)nc(-c3cccc(N)c3)n2)c1`, the Potency was 2.51 µM [quencher] (active).

For the compound `COc1ccc(/C=N/Nc2nc3ccccc3o2)cc1OC`, the Potency result was “inactive”. For `CCOC(=O)c1ccc(NC(=O)c2c(NCc3cccc(OC)c3)sc3c2CCC3)cc1`, the Potency result is “inactive”.

As to `CCc1ccc(NC(=O)N2CCN(C(=O)c3nsc4ccccc34)CC2)cc1`, the Potency entry was “inactive”.

`Cc1nc2ccn(Cc3cccs3)c(=O)c2cc1C(=O)NCc1ccc(Cl)cc1`: the Potency entry is “inactive”. As to `Nc1ccc(N=Nc2ccccc2Cl)c(N)n1`, the Potency is 15.8 µM [quencher] (active). To `Cc1ccc(C)c(N2CCN(c3ccc4cc(S(=O)(=O)N5CCC(C)CC5)ccc4n3)CC2)c1` belongs “inactive”. `O=C(NCCc1ccccc1)c1cnc2sc(N3CCCC3)nn2c1=O`: the Potency result is “inactive”. In the case of `C=C(C)COc1ccc(-c2n[nH]c(C)c2-c2ccccc2OC)c(O)c1`, the Potency was 17.8 µM [quencher] (active). As to `CCCCS(=O)(=O)c1oc(-c2cccs2)nc1S(=O)(=O)c1ccccc1`, the Potency result is “inactive”.

With `c1ccc2sc(NN=C3CCCC3)nc2c1`, the Potency result was “inactive”.

`COc1ccc(/C=N\NC(=O)c2sc(N)nc2C)cc1OC`: the Potency result is “inactive”. For `COc1ccccc1CNC(=O)c1ccc(NC(=O)N2CC(C)Sc3ccccc32)cc1` (centres undefined), the Potency result was “inactive”. On to `Cc1cccc(NC(=O)c2ccc(F)c(S(=O)(=O)N(C)C3CCCCC3)c2)c1`, for which the Potency result is “inactive”.

Consider `O=C(CC1N=C2c3ccccc3N=C(SCc3cccc(Cl)c3)N2C1=O)NCc1ccc2c(c1)OCO2` (centres undefined), for which the Potency entry is “inactive”. To `CCS(=O)(=O)N1CCc2cc(C(=O)N3CCN(c4ccccc4OC)CC3)ccc21` belongs “inactive”; to `NNc1nc2c(Cl)cccc2s1`, 15.8 µM [quencher] (active).

Regarding `CCOc1ccc(OCC)c(NC(=O)c2c(C)nn(-c3ccccc3)c2-n2cccc2)c1`, the Potency result was “inactive”.

`COc1ccc(NC(=O)COCc2cc(-c3ccco3)on2)cc1`: the Potency entry is “inactive”. Consider `COc1ccc(C)cc1NC(=O)CCc1c(C)nn(-c2ccc(N3CCOCC3)nn2)c1C`, for which the Potency result is “inactive”. `CCOc1ccc2nc(NC(=O)CSc3nc4c(c(=O)n(C)c(=O)n4C)n3CC)sc2c1`: the Potency entry is “inactive”. To `O=C(N/N=C/c1c[nH]c2ccccc12)c1cc2ccccc2o1` belongs “inactive”; to `COc1ccc(-c2[nH]ncc2CN(C)Cc2c(C)n[nH]c2C)c(OC)c1`, “inactive”. To `Oc1ccc(N2CCN(C(=S)NCc3ccccc3)CC2)cc1` belongs “inactive”.

`COc1ccc(C(=O)NCC(c2ccc(N(C)C)cc2)N2CCc3ccccc32)c(OC)c1` (centres undefined): the Potency entry is “inactive”.

Regarding `O=C(NCc1ccccc1)c1cccc(NC(=O)N2CCSc3ncccc32)c1`, the Potency entry was “inactive”. To `CC1CCC(N2CC(=O)N(CCC3=CCCCC3)C(c3ccc(F)cc3)C2=O)CC1` (centres undefined) belongs “inactive”. The same measure for `Cc1nc(N2CCC(C)CC2)c2c(C)c(C(=O)Nc3cc(F)ccc3C)sc2n1`: “inactive”; for `COc1ccc(CCNC(=O)c2ccc(-n3c(C)cc4c3CCCC4)cc2)cc1OC`: “inactive”; for `COC(=O)CCc1sc(Nc2ccc(Br)cc2)nc1-c1ccc(OC)cc1`: 8.91 µM [quencher] (active). The same measure for `Nc1cccc(CCc2nc3ccccc3[nH]2)c1`: “inactive”; for `Cc1ccccc1CNC(=O)c1ccc(NC(=O)N2CCCCc3ccccc32)cc1`: “inactive”; for `C/C(=N\Nc1cccc(C(=O)O)c1)c1ccc2c(c1)Nc1ccccc1S2`: 11.2 µM [quencher] (active). Consider `O=C(CCCN1C(=O)/C(=C/c2ccccc2)SC1=S)Nc1ccc(O)cc1`, for which the Potency was 25.1 µM [quencher] (active). To `COc1ccc(/C=N/NC(=O)c2ccc(Cl)cc2)cc1COC(C)=O` belongs “inactive”; to `Fc1cc(F)c2nc(Nc3nc4c(F)cccc4s3)sc2c1`, “inactive”. For `CCn1c2ccccc2c2cc(NC(=O)Nc3ccc([N+](=O)[O-])cc3C)ccc21`, the Potency is 8.91 µM [quencher] (active). Take `Cc1cc(O)ccc1-c1cnc2ccccc2n1`: the Potency result was “inactive”. To `O=C(Nc1c2c(nc3ccccc13)CCCC2)c1ccccc1Br` belongs “inactive”; to `Cc1c(NC(=O)C(C)(C)C)cccc1-c1nc2ccccc2s1`, “inactive”. Regarding `O=C(N/N=C/c1sc(N2CCCCC2)nc1-c1cccs1)c1cccnc1`, the Potency is 15.8 µM [quencher] (active). To `Cc1cccc(N2CCN(C(=O)CCSCc3ccccc3F)CC2)c1C` belongs “inactive”. The same measure for `O=C1c2ccccc2C2=Nc3ccccc3SC(c3ccccc3F)C12` (centres undefined): 5.62 µM [quencher] (active); for `CC1(C)CC(=O)c2ccc(O)cc2O1`: “inactive”; for `O=C(CC(c1cccs1)N1Cc2ccccc2C1=O)Nc1ccc(F)c(F)c1` (centres undefined): “inactive”.

On to `O=C(N/N=C/c1ccccn1)c1cccnc1`, for which the Potency result is “inactive”. Regarding `CC(=O)Nc1ccc(NC(=O)CSc2ncnc3c2cnn3Cc2ccccc2)cc1`, the Potency entry is “inactive”.

For `CCOc1cccc(CNC(=O)c2ccc(N3CCCC3)c(NC(=O)Nc3ccccc3CC)c2)c1`, the Potency entry was “inactive”. With `COc1ccc(N2CCN(S(=O)(=O)c3ccc(-c4coc(C)n4)cc3)CC2)cc1`, the Potency result was “inactive”. To `CCOC(=O)C1CCCN(C(=O)c2ccc3c(c2)sc2nc(-c4ccc(CC)cc4)cn23)C1` (centres undefined) belongs “inactive”.

In the case of `CCN(CC)CC(=O)c1c[nH]c2ccc(OC)cc12`, the Potency entry is “inactive”. To `Cc1c(C(=O)Nc2ccccc2)sc2nc3n(c(=O)c12)CCCCC3` belongs “inactive”; to `COc1ccc(NC(=O)NC(C)c2c(-n3cccc3)sc(C)c2C)cc1OC` (centres undefined), 15.8 µM [quencher] (active). For `Cc1cccc(-n2ccnc2SCC(=O)Nc2cc(C(F)(F)F)ccc2Cl)c1`, the Potency result was “inactive”. For the compound `C=CCCC(=O)Nc1nc(C)c(-c2csc(Nc3ccc(Cl)cc3)n2)s1`, the Potency was 12.6 µM [quencher] (active). Turning to `COc1cccc(NC(=O)Nc2nnc(N3CCCCC3C)s2)c1` (centres undefined), the Potency was 12.6 µM [quencher] (active).

Regarding `COc1ccc(CCNC(=O)c2ccc3c(c2)nc(C)n3-c2ccc(Br)cc2)cc1OC`, the Potency entry is “inactive”. The same measure for `COc1ccc(-c2c(C)cc3oc(=O)cc(-c4ccccc4)c3c2C)cc1OC`: “inactive”; for `COc1ccc2[nH]cc(/C=C(/C#N)S(=O)(=O)c3ccccc3)c2c1`: 25.1 µM [quencher] (active); for `CC(=O)N1CCc2cc(S(=O)(=O)NC(Cc3ccccc3)C(=O)NCc3ccc(C)cc3)ccc21` (centres undefined): “inactive”. In the case of `CCCCCn1c(=O)[nH]c2cc(C(=O)Nc3cc(C)cc(C)c3)ccc2c1=O`, the Potency entry was “inactive”.
